# “And” between values parts separate entries of the source, which are not always exact repeats. Equal entries are not always repeated. The panel holds about 79,000 compounds, 15% with a hit somewhere; the sample as a whole holds those more often. Values without a mark were called inactive. The source made the active and inactive calls. No stated cut-off is given here; in the data, active means growth inhibition above about 70%; inactive means the rest.
# Assays:
# [1] = NCI Yeast Anticancer Drug Screen. Data for the mec2-1 strain (AID 157); conditions: S. cerevisiae mec2-1 strain, active compounds read high
# How it was run: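 Vehicle-treated cultures served as reference for growth inhibition of compound-exposed mec2-1 yeast.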
# [2] = NCI Yeast Anticancer Drug Screen. Data for the sgs1 mgt1 strain (AID 161);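 further: 0% = growth of cultures given vehicle only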; conditions: S. cerevisiae sgs1 mgt1 strain, active compounds read high
# How it was run: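 Test agents were incubated with a DNA-repair-mutant yeast strain. Growth was then read and compared against vehicle-treated controls.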
# [3] = NCI Yeast Anticancer Drug Screen. Data for the cln2 rad14 strain (AID 165);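 further: 0% = growth equal to vehicle treated cultures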; conditions: S. cerevisiae cln2 rad14 strain, active compounds read high
# How it was run: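 Each compound was tested on cln2 rad14 yeast. Inhibition of growth was calculated against vehicle-exposed controls.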
# [4] = NCI Yeast Anticancer Drug Screen. Data for the bub3 strain (AID 167); conditions: S. cerevisiae bub3 mutant strain, active compounds read high
# How it was run: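 Compounds were applied to a genetically altered yeast strain carrying a cell-cycle control defect. Growth inhibition was scored against vehicle-treated controls.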
# [5] = NCI Yeast Anticancer Drug Screen. Data for the mlh1 rad18 strain (AID 175); conditions: S. cerevisiae mlh1 rad18 strain growth inhibition, active compounds read high
# How it was run: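 Vehicle-treated cultures served as the reference for growth inhibition in a yeast strain carrying DNA damage repair alterations exposed to each compound.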
# [6] = NCI Yeast Anticancer Drug Screen. Data for the rad50 strain (AID 155);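 further: 0% = growth of vehicle-only cultures of the same strain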; conditions: S. cerevisiae rad50 strain growth inhibition, active compounds read high
# How it was run: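 Yeast carrying a defined DNA repair defect were exposed to test compounds, and growth was compared with vehicle-treated controls to give percent inhibition.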
# [7] = at 5.0 µM (retest, dose inferred, filed as 0.5)
# [8] = at 50.0 µM (retest, dose inferred, filed as 5.0)
Compound,"growth inhibition [1, 7]","growth inhibition [1, 8]",growth inhibition ([1]; at 50.0 µM),"growth inhibition [2, 7]","growth inhibition [2, 8]",growth inhibition ([2]; at 50.0 µM),"growth inhibition [3, 7]","growth inhibition [3, 8]",growth inhibition ([3]; at 50.0 µM),"growth inhibition [4, 7]","growth inhibition [4, 8]",growth inhibition ([4]; at 50.0 µM),"growth inhibition [5, 7]","growth inhibition [5, 8]",growth inhibition ([5]; at 50.0 µM),"growth inhibition [6, 7]","growth inhibition [6, 8]",growth inhibition ([6]; at 50.0 µM)
Cc1ccc(S(=O)(=O)Nc2ccccc2SSc2ccccc2NS(=O)(=O)c2ccc(C)cc2)cc1,38%,81% (active),63.8%,59%,76% (active),60.6%,44%,82% (active),68.9%,53%,74% (active),60.4%,63%,77% (active),60.5%,,,
C=C1CC2(CCS(=O)(=O)c3ccccc32)OC1=O (stereo unspecified),5%,35%,60.6%,7%,37%,69%,6%,15%,36.6%,2%,47%,46.6%,2%,49%,48.9%,,,
CCCCCCCCCc1c(O)c(O)c(CCCCCCCCC)c(CCCCCCCCC)c1CCCCCCCCC,-11%,30%,-5.95%,-10%,28%,54.9%,33%,55%,49.9%,-6%,87% (active),55.4%,-6%,38%,85.3% (active),,,
O=C(OCc1ccccc1)N1N=NC2C1C1CC(OCc3ccccc3)(OCc3ccccc3)C2O1 (stereo unspecified),,,,18%,18%,-10.7%,4%,4%,13.2%,6%,6%,18%,18%,18%,-22.2%,18%,18%,40.1%
Fc1cccc(CSc2n[nH]c(=S)c3nc[nH]c23)c1,,,,-1%,-10%,15.4%,-7%,-14%,40.8%,-2%,-3%,-3.85%,-16%,-16%,5.1%,0%,-3%,9.9%
COC1OC(CO)C(O)C(O)C1O (stereo unspecified),,,-5.2% and 1.65% and -23.1%,,,-4.3% and -4.25% and -9.9%,,,16.9% and -53.9% and -37.4%,,,-12.3% and 5.7% and -2.25%,,,0.8% and 7.3% and -8.25%,,,-6.55% and -5.05% and -29.2%
CCCCN(CCCC)c1ccc2c(c1)C(O)c1ccccc1-2 (stereo unspecified),2%,74% (active),59.2%,,,,5%,85% (active),74.8% (active),0%,77% (active),82% (active),15%,72% (active),85.2% (active),6%,81% (active),76.5% (active)
CCO/C=C1/N=C(c2cc(Cl)cc([N+](=O)[O-])c2)OC1=O,-2%,12%,1.3%,-15%,2%,13.7%,18%,22%,-60.5%,6%,5%,-8.75%,-15%,6%,9.15%,,,
C(=C\[n+]1ccc2ccccc2c1)/c1ccccc1,,,,-4%,38%,68.7%,-3%,-3%,42.5%,-5%,27%,8%,10%,10%,74.9% (active),-3%,35%,80% (active)
COc1cccc2c1C(=O)c1c(O)c3c(c(O)c1C2=O)CC(O)(C(C)=O)CC3OC1CC(N/C(C)=C/C(C)=O)C(O)C(C)O1 (stereo unspecified),,,,45%,98% (active),88.9% (active),60%,98% (active),88.4% (active),69%,98% (active),85.8% (active),79% (active),97% (active),88.4% (active),91% (active),95% (active),88.5% (active)
